# In PubChem BioAssay (NCATS):
# Records with an inconclusive call do not appear. Activity calls are given as the source filed them. Calls follow the shape of the dose curve; as a rule, active = well fitted inhibition curve with a large enough effect; inconclusive = small, poorly fitted or top-dose-only effect; inactive = no such curve, though single readings can be large or run the other way.
# Test system: Zika virus NS2B-NS3 protease (unlinked)
# Experiment: Optimization of GU AMC qHTS for Zika virus inhibitors: Unlinked NS2B-NS3 protease assay (AID 1347151); also: nearly all actives have a fitted effect of over 80% in size;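 as to activity change, negative = inhibition: 0% = no-inhibitor control and -100% = no-enzyme control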
# Details: recombinant ZIKV NS2B-NS3 protease, fluorogenic AMC substrate; series mostly up to 52.5 µM; activity change, negative = inhibition: at the top concentration
# Text: Avindra Nath, Ph.D., National Institute of Neurological Disorders and Stroke (NINDS), Bethesda, MD
# Radhakrishnan Padmanabhan, Ph.D., Georgetown University (GU), Washington D.C.
# Zika Virus causes congenital defects, including microcephaly and is associated with Guillain-Barre syndrome, eningoencephalitis and myelitis in infected adult. […] Using a target-based approach, we hope to establish a screening paradigm to uncover novel, cell-active NS2B-NS3 protease (Zika Virus) specific inhibitors from NCATS' collection of small molecules using qHTS.
# Early Translation Branch (ETB)
# National Center for Advancing Translational Sciences (NCATS), Rockville, MD
# National Institute of Health (NIH), Bethesda, Maryland
# Padmanabhan lab provided the NS2B hydrophilic domain and NS3 protease domain in a noncovalent complex used for the unlinked assay. Control compound aprotinin is obtained from Thermo Scientific (#78432; Waltham, Massachusetts). NS2B-NS3 AMC substrate (Bz-Nle-Lys-Arg-Arg-AMC; Nle-KRR-AMC) purchased from Bachem (#I-1995; Torrance, CA). Ac-VKTGKR-AMC purchased from Genscript or Bachem, Ac-FAAGKR-AMC purchased from Genscript, Ac-GLVKRR-AMC purchased from Genscript, Ac-LKKR-AMC purchased from Genscript.
# GU AMC unlinked NS2B-NS3 protease qHTS protocol:
# Briefly, 3 microL of Zika virus unlinked NS2B-NS3 protease (25 nM for linked final concentration), in assay buffer (10 mM Tris-HCl pH 8.0 with 0.01% Tween 20) was dispensed into a 1,536-well solid-bottom black plate (Greiner Bio One, Monroe, NC). Twenty-three nL of compounds (final concentration range 7.28 nM to 114 microM) or control Aprotinin (final concentration range 3.47 nM to 114 microM) were transferred via Wako Pin-tool (Wako Automation, Richmond, VA). […] Plates were then read immediately on a ViewLux High-throughput CCD imager (PerkinElmer, Waltham, MA) equipped with standard UV fluorescence optics (340(30) nm excitation, 450(20) nm emission) then incubated (room temperature, protected from light) for 15 minutes (~20% conversion). The change in fluorescence intensity over the 15-minute reaction period was normalized against no-inhibitor and no-enzyme controls and the resulting percent inhibition data were fitted to a 4-parameter Hill equation. Aprotinin was used as the intraplate control.
# Potency is read from the fitted curve at half-maximal effect.
Compound,"activity change, negative = inhibition",Potency
C[C@H]1C2Cc3ccc(O)cc3[C@@]1(C)CCN2CC1CC1,-2.11% (inactive),–
CCCN(CCC)C1Cc2cc(OC)c(OC)cc2C1,-1.22% (inactive),–
C#CCN[C@H](C)Cc1ccccc1,1.97% (inactive),–
Clc1ccc(N2CC3CCC(C2)N3)nn1,-7.58% (inactive),–
NC(=O)c1cc(N2CC2)c([N+](=O)[O-])cc1[N+](=O)[O-],0.0209% (inactive),–
CN(C(=O)Cc1ccc(Cl)c(Cl)c1)C(CN1CCCC1)c1cccc(OCC(=O)O)c1 (stereo not given),-8.35% (inactive),–
NCC(CP(=O)(O)O)c1ccc(Cl)cc1 (stereo not given),-0.661% (inactive),–
COc1ccc2[nH]cc(CCN)c2c1,-21.7% (inactive),–
O=C(NC1CN2CCC1CC2)c1cc2ccoc2cn1 (stereo not given),6.37% (inactive),–
CC(N)Cc1c[nH]c2ccc(O)cc12 (stereo not given),1.39% (inactive),–
CC(=O)OCC1=C(C(=O)O)N2C(=O)[C@@H](NC(=O)CCC[C@@H](N)C(=O)O)[C@H]2SC1,18.2% (inactive),–
NC(C(=O)O)c1cc(=O)[nH]o1 (stereo not given),0.684% (inactive),–
Clc1cc(I)cc(Cl)c1NC1=NCCN1,0.639% (inactive),–
N[C@@]1(C(=O)O)CC[C@@H](C(=O)O)C1,-6.71% (inactive),–
CO[C@H]1CC=C2CCN3CCC4=C(CC(=O)OC4)[C@]23C1,8.93% (inactive),–
NC(=O)c1ccc(OCC(O)CN2CC=C(c3ccc(F)cc3)CC2)cc1 (stereo not given),-2.47% (inactive),–
CCS(=O)(=O)Nc1cccc(C(=C2CCCCC2)c2cnc[nH]2)c1,7.38% (inactive),–
CN1CCc2cccc(Cl)c2CC1,3.47% (inactive),–
c1ccc2c(c1)[I+]c1ccccc1-2,-17.5% (inactive),–
CCN1C[C@@]2(COC)C3[C@@H](OC)C4[C@@H]1C3([C@@H]1C[C@]3(O)[C@H](OC(=O)c5ccccc5)[C@@H]1[C@]4(OC(C)=O)[C@@H](O)[C@@H]3OC)[C@H](OC)C[C@H]2O,6.25% (inactive),–

Compound,"activity change, negative = inhibition",Potency
c1ccc2cc(CC3=NCCN3)ccc2c1,1.02% (inactive),–
C[C@@H]1[C@@H]2Cc3ccc(O)cc3[C@@]1(C)CCN2CC1CC1,-5.71% (inactive),–
C[N+]1(C)CCN(c2ccccc2)CC1,-3.72% (inactive),–
O=c1ccc2[nH]cc(C3=CCNCC3)c2[nH]1,–,37.7 µM (active)
C[N+]1(C)CCOC(O)(c2ccc(-c3ccc(C4(O)C[N+](C)(C)CCO4)cc3)cc2)C1 (stereo not given),10.3% (inactive),–
CCCN1CCc2cccc3c2[C@H]1Cc1ccc(O)c(O)c1-3,–,29.9 µM (active)
NNC(=O)c1ccc(O)cc1,4.6% (inactive),–
c1ccc2c(N3CCNCC3)cccc2c1,–,26.7 µM (active)
NC(N)=NOCC[C@H](N)C(=O)O,3.52% (inactive),–
C[C@H](N)CN1CCc2ccc(Br)cc21,14.4% (inactive),–
NNC(N)=O,1.7% (inactive),–
O=C1CC[C@@]2(O)C3Cc4ccc(O)c5c4C2(CCN3CC2CC2)[C@H]1O5 (stereo not given in full),0.222% (inactive),–
CC(C)(C)OC(=O)NC1[C@H]2CNC[C@@H]12 (stereo not given in full),0.665% (inactive),–
CC(Cc1ccc(OCC(=O)O)cc1)NCC(O)c1cccc(Cl)c1 (stereo not given),7.29% (inactive),–
CN1CC[C@@]2(C)c3cc(OC(=O)Nc4ccccc4)ccc3N(C)[C@@H]12,0.419% (inactive),–
O=C1C=CC(=O)C=C1,4.33% (inactive),–
CC1(C(=O)O)C2CCC(O2)C1(C)C(=O)O (stereo not given),1.41% (inactive),–
CC(C)(C)c1cc(C=C(C#N)C#N)cc(C(C)(C)C)c1O,–,10.6 µM (active)
O=[N+]([O-])c1ccc2nc(N3CCNCC3)ccc2c1,-17.6% (inactive),–
COc1ccc(OC)c(C(O)C(C)N)c1 (stereo not given),3.04% (inactive),–
